From PubChem
NPC1 prom act: qHTS Assay for NPC1 Promoter Activators. Huh7 NPC1 promoter luciferase reporter, 24 h. Potency, µM (series often up to 9.22 µM), usual class: activators. hit rate 2.4% among 320,000. AID 485313, 2010; note: nearly all actives have a fitted effect of over 60% in size
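Stably transfected Huh7 (NPC1 promoter→luciferase), 1500 cells/well in Opti-MEM + 10% FBS, 2 h settle, then compound 24 h at 37 °C. Luminescence after 10 min with Amplite reagent.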
Rab9 promoter act: qHTS Assay for Rab9 Promoter Activators; Huh7 Rab9 promoter-luciferase reporter, luminescence, 24 h; Potency, µM (highest dose often 9.22 µM), actives largely listed as activators; hit rate 2.8% among 320,000; note: nearly all actives have a fitted effect of over 60% in size
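Rab9 promoter-driven luciferase in stably transfected Huh7 cells; 1500 cells/well rested 2 h, exposed to compound in DMSO for 24 h at 37 °C, 5% CO2. Luminescence read 10 min after adding luciferase reagent at ambient temperature.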
ELG1 genotox: qHTS screen for small molecules that induce genotoxicity in human embryonic kidney (HEK293T) cells expressing luciferase-tagged ELG1. hit rate 1.3% among 330,000. AID 504466, 2011. HEK293T ELG1-luciferase reporter, luminescence, 16 h. Potency, µM (titrated, usually from 46 µM), most hits filed as activators; note: nearly all actives have a fitted effect of over 60% in size
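ELG1-luciferase HEK293T cells, 2,000/well; compound pinned in; 16 hr, 37 °C, 5% CO2; ONE-Glo, 30 min RT; luminescence on CCD imager.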
SMN2 splice enh: qHTS Assay for Enhancers of SMN2 Splice Variant Expression. Potency, µM (top dose mostly 46.1 µM), actives largely listed as activators. HEK293 SMN2-luciferase splicing reporter, luminescence, 30-36 h. AID 1458, 2008. hit rate 2.8% among 210,000; note: nearly all actives have a fitted effect of over 55% in size
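HEK293 cells carry an SMN2 minigene-luciferase reporter in which exon 7 inclusion puts luciferase in frame. Cells were seeded at 2000 cells/well, attached for 10-12 hours, then exposed to compounds for 30-36 hours at 37C before ONE-Glo luminescence.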
FLuc modulator: qHTS profiling assay for firefly luciferase inhibitor/activator using purifed enzyme and Km concentrations of substrates (counterscreen for miR-21 project); hit rate 6.9% among 360,000; purified FLuc, Km substrates, luminescence inhibition; Potency, µM (top dose mostly 57.5 µM), most hits filed as inhibitors; note: nearly all actives have a fitted effect of over 55% in size
Target sequence (P08659 whole entry, looked up): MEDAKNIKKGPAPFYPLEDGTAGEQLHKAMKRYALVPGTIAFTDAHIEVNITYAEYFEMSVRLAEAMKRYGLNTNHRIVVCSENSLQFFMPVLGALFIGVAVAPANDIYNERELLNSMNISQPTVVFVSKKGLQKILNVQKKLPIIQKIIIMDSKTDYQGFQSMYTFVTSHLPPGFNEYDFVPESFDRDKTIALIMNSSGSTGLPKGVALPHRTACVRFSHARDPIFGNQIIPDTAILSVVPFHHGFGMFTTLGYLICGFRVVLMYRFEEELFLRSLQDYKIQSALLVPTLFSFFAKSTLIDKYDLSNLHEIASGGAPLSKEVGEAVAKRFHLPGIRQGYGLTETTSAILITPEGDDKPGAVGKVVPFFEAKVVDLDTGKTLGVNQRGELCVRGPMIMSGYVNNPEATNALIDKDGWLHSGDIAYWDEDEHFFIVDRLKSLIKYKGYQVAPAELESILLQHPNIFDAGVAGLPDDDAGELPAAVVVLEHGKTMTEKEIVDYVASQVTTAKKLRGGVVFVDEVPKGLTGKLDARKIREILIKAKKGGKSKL
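Biochemical qHTS of compounds, final roughly 60 µM downward over six points, against 10 nM purified firefly luciferase using Km concentrations of substrates (10 uM D-luciferin, 10 uM ATP) in Tris acetate pH 7.5 buffer; luminescence output.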
KinaseGlo FLuc: Counterscreen for Luciferase (Kinase-Glo TM) Inhibition; Luciferin 4-monooxygenase (Photuris pensylvanica), Q27757; Kinase-Glo luciferase, ATP luminescence, 8 min; Potency, µM (highest dose often 38.3 µM), usual class: inhibitors; hit rate 0.28% among 200,000; AID 1379, 2008; note: nearly all actives have a fitted effect of over 60% in size
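Light output from Kinase-Glo luciferase with luciferin and 10 uM ATP in 50 mM imidazole pH 7.2, KCl, MgCl2, Tween 20, BSA; compound pin-delivered, 8-min ambient incubation, then luminescence read.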
Numbers stand for hits; – = inactive; ? = inconclusive; · = no result shown; [ ] = dose if it differs, or a comment. Sampled rows, rich in hits. Any-hit rate of the full collection: about 7.4%. Calls come from the whole dose curve; as a rule, active = well fitted curve in the direction sought with a large enough effect; inconclusive = small, poorly fitted or top-dose-only effect, or another doubt; inactive = no such curve, though single readings can be large; an effect the other way counts as inactive or inconclusive.

SMILES	NPC1 prom act	Rab9 promoter act	ELG1 genotox	SMN2 splice enh	FLuc modulator	KinaseGlo FLuc
COc1ccccc1/C=C/C=N/n1c(-c2ccncc2)n[nH]c1=S	–	–	–	–	12µM	–
Cc1ccccc1NC(=O)Nc1ccc(C(F)(F)F)cc1	–	2.24µM	–	·	2.39µM	–
COc1ccc(S(=O)(=O)Nc2cc3c(cc2NCc2ccccc2)n(C)c(=O)n3C)cc1OC	·	·	·	3.55µM	?	·
COCCn1c(SCC(=O)N(C)c2ccccc2)nc2c([nH]c3ccccc32)c1=O	–	–	–	·	–	·
CC(C)(C)C(=O)N1CCN(c2nc3ccc(Br)cc3s2)CC1	?	?	–	·	?	·
COC(=O)C1(Cc2ccccc2)C=C2C(=C(c3ccccc3)C(=O)C2C)CN1 (stereo not drawn)	·	·	·	–	·	–
CC(C)c1ccc(NC(=O)NN2CCOCC2)cc1	3.2µM	3.5µM	16µM	13µM	27µM	–
COc1ccc(NC(=O)Cn2c(CCC(=O)O)ccc2-c2ccc(C)cc2)cc1	–	–	–	–	–	–
O=C(CCCCCNC(=O)N1CCn2c1nc1ccccc12)NCc1ccccc1Cl	–	–	–	·	15.1µM	·
COc1cc(/C=N/NC(=O)c2cccnc2)ccc1OC(=O)c1ccco1	–	–	–	–	–	–
O=C(COC(=O)C1CCCCC1)Nc1cccc(Br)c1	–	–	–	·	·	·
CCOC(=O)CCCCC(=O)c1[nH]c(=O)[nH]c1CSc1nnc2c3ccccc3n(C(C)C)c2n1	–	–	–	–	–	–
CCN1CCN(Cc2ccc(NC(=O)c3cc(NC(=O)c4ccno4)cc(OC)c3)cc2C(F)(F)F)CC1	–	–	–	·	–	·
COc1ccc(-c2cc(C(=O)OC3CCOC3=O)c3ccccc3n2)cc1 (stereo not drawn)	–	–	–	–	7.6µM	–
CC(NC(=S)Nc1ccccc1C(F)(F)F)C1CC2CCC1C2 (stereo not drawn)	–	–	–	–	–	–
NNC(=O)c1ccc(OCC2CC(c3ccc(Cl)cc3)=NO2)cc1 (stereo not drawn)	–	–	?	·	8.5µM	·
C/C(=N\Nc1nncc2ccccc12)c1ccc(C(C)(C)C)cc1	?	–[1.84 µM]	–	·	7.57µM	·
CC(=O)c1ccc(OCc2cc(C(=O)N3CC4C[C@@H]5CC3C[C@H](C4)C5)no2)cc1	2.51µM	3.16µM	?	·	9.53µM	·
C/C(=N\NC(=O)c1cc(C)oc1C)c1ccc2c(c1)OCO2	–	?	–	–	?	–
CCN1CCN(C(=O)c2cc(-c3ccc(Cl)s3)nc3ccccc23)CC1	–	–	–	·	19µM	·
COc1ccc(-c2cc3ncc(C(=O)c4cc([N+](=O)[O-])ccc4O)cn3n2)cc1	·	·	·	–	?	·
COc1cccc(-c2ccnc3c(-c4ccccc4)c(C)nn23)c1	·	·	·	?	10.7µM	·
CC(=O)c1sc(N/N=C\c2ccccc2O)nc1C	?	?	6.51µM	?	3.38µM	–
N#C/C(=C\c1c[nH]c2ccccc12)C(=O)NC1CC1	3.5µM	?	?	·	7.6µM	·
Cc1cnc(SCc2ccc(Cl)cc2Cl)[nH]c1=O	–	–	–	·	21.3µM	·
SMILES	NPC1 prom act	Rab9 promoter act	ELG1 genotox	SMN2 splice enh	FLuc modulator	KinaseGlo FLuc
Oc1ccc(-c2csc(Nc3ccccn3)n2)cc1O	?	–	3.7µM	·	9.5µM	·
Cc1cc(/C=N/NC(=O)c2cccs2)c(C)n1-c1cnccn1	2µM	3.55µM	7.3µM	·	4.78µM	·
CC(=O)c1cccc(NS(=O)(=O)c2ccc(N/C=C\C(=O)c3ccc(C)cc3)cc2)c1	–	–	–	–	–	–
Cc1cccc(NC(=O)N2CCN(Cc3ccc(Cl)cc3)CC2)c1	–	–	–	–	–	–
O=C(Oc1ccccc1)N1CCC2(CCCN(c3ccc(-c4ccccc4)cc3)C2)CC1	·	·	·	–	·	–
Cc1ccc2nc(SCC(=O)N3CCOCC3)[nH]c2c1	2.5µM	1.6µM	9.2µM	?	6.7µM	–
CCOc1ccc2c(c1)c(N=O)c(O)n2C	–	–	–	–	–	–
Cc1ccc(NCc2nc3ccccc3n2CCOc2ccccc2)cc1	4.47µM	2.51µM	?	–[1.84 µM]	8.49µM	–
O=C(COC(=O)c1ccccc1-n1cnnn1)c1ccccc1	–	–	–	·	19µM	·
Cc1ccc(S(=O)(=O)Nc2cccc(-c3ccc4nnc(C)n4n3)c2)s1	–	–	21µM	13µM	–	–
O=C(CSc1nncc2ccccc12)Nc1ccccc1	–	–	–	·	17µM	·
O=C(CCc1c[nH]c2ccccc12)N[C@@H](Cc1c[nH]c2ccc(O)cc12)C(=O)O	–	–	–	·	–	·
CCc1nnc2c3ccccc3nc(Nc3ccc(F)cc3C)n12	·	·	·	–	–	·
COc1ccc(/C=C/C(=O)Nc2ccc(OC)cc2[N+](=O)[O-])cc1	–	–	–	–	–	–
COc1ccc(/C(N)=N/OC(=O)C2CCCCC2)cc1	2.8µM	?	8.2µM	·	8.5µM	·
CCOC(=O)Cc1csc(NC(=O)Cc2ccccc2)n1	–	–	–	·	–	–
O=C(/C=C/c1ccc2c(c1)OCO2)c1cccs1	·	·	·	·	·	8.9µM
Cc1ccc2nc(NC(=O)CSc3nc(=O)n(CCN(C)C)c4c3CCCC4)sc2c1	–	–	–	·	–	·
O=C(/C=C/c1cccs1)NC(=S)NNC(=O)c1ccccc1O	–	–	–	–	?	–
CCc1ccc(-c2nc(SCC(=O)NC3CCS(=O)(=O)C3)n[nH]2)cc1 (stereo not drawn)	–	–	?	·	5.4µM	·
N[C@@H](Cn1ccc(=O)c(O)c1)C(=O)O	–	–	·	·	·	·
O=S(=O)(/N=C(/c1ccccc1)N1CCCCC1)c1ccccc1	–	–	–	–[1.84 µM]	–	–
CNc1nc(N2CCc3ccccc32)ncc1F	2.5µM	2.2µM	?	?	5.4µM	–
COc1cccc(C(=O)/C=C2\Sc3ccccc3N2C)c1	0.708µM	0.891µM	1.46µM	6.31µM	1.07µM	–
CC1=NN(C(N)=S)C(=O)C1N=Nc1cccc([N+](=O)[O-])c1 (stereo not drawn)	3.5µM	?	–	·	12µM	·
SMILES	NPC1 prom act	Rab9 promoter act	ELG1 genotox	SMN2 splice enh	FLuc modulator	KinaseGlo FLuc
COc1cccc(NC(=O)C(=O)N/N=C(\C)CC(=O)Nc2ccc(NC(C)=O)cc2)c1	–	–	?	·	11µM	·
N#Cc1ccccc1OCC(=O)NNC(=O)CCC1CCCC1	·	·	–	·	·	·
Cc1ccccc1OCC(=O)Nc1ccc(-c2nc3cc(Cl)cc(Cl)c3o2)cc1	·	·	·	–	–	·
CC(C)C(=O)NCCc1nc2ccccc2n1C	–	–	–	–	–[2.3 µM]	–
COc1cc(OC)nc(Oc2cc(C=O)ccc2OC)n1	–	–	–	·	–	·
Cc1ccc2c(c1)N=C(c1ccc(Cl)cc1)CO2	3.5µM	2.5µM	?	22µM	1.7µM	?
CN(Cc1ccccc1)C(=O)c1ccccc1N(C)S(=O)(=O)c1ccccc1	–	–	–	·	–	·
COc1ccc(NCc2nc3ccccc3n2C)cc1	1.8µM	2.2µM	5.2µM	·	11µM	·
COc1ccccc1OCCNC(=O)c1ccc(Br)cc1	?	–[1.84 µM]	?	·	23.9µM	·
O=C(NC1CCCCCC1)C(=S)NCc1ccccc1	–	?	–	–	21µM	–
